Compound activity from PubChem BioAssay.
CCT modulator = cytosolic chaperonin activity modulation; 0.3% of 360,000 active; AID 651819; purified chaperonin ATPase assay, HTRF ADP detection, 30 min; activity change, % (no concentration beside the values), hits read low; in the data active = activity change below about -30%
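ATPase activity: ADP formed was measured by HTRF Transcreener (665/615 nm ratio) after 30 min at 37 deg C with 10 uM ATP. Compounds screened at one 76 uM concentration against 40 or 20 nM TRiC in Tris pH 7.4/KCl/MgCl2/DTT buffer.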
Nrf2 activator = Nrf2 pathway activation. AREc32 ARE-luciferase reporter (MCF7-derived line), luminescence, 24 h. Potency, µM (titrated, usually from 46.1 µM), hits mostly activators. 0.31% of 410,000 active; also: nearly all actives have a fitted effect of over 65% in size
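ARE activation measured as luciferase luminescence (Steady-Glo, 30 min RT) in AREc32_Fluc cells after 24 hr compound exposure at 37 deg C, 5% CO2; cells seeded overnight at 1000/well in OPTI-MEM, 5% FBS.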
AT treatment = potential ataxia-telangiectasia treatment | Potency, µM (top dose mostly 57.5 µM), actives largely listed as activators | AID 485349 | 0.19% of 320,000 active | F2112 A-T fibroblasts, KAP-1 phosphorylation AlphaLISA; neocarzinostatin DNA damage 30 min before lysis; also: nearly all actives have a fitted effect of over 45% in size
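ATM-like activity read as KAP-1 phosphorylation via AlphaLISA donor/acceptor antibody pairs after lysis and 6 hr at 25C. Cells were ATM-null patient fibroblasts (F2112, hTERT), dosed 60 min, then exposed to the DSB inducer NCS for 30 min.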
A549 viability = A549 cytotoxicity, counter-screen for Nrf2 inhibitors; A549 ARE-Fluc cells, CellTiter-Fluor viability, 18-24 h; Potency, µM (highest dose often 46 µM), usual class: inhibitors; 0.16% of 390,000 active
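A549 ARE-Fluc cells in 5% FBS OPTI-MEM, 5000 cells/well, rested 2 h then exposed to compounds in concentration-response for 18-24 h at 37 °C. Viability by CellTiter-Fluor fluorescence (Ex 405/Em 525) after 30 min; luciferase luminescence (BugLite, 15 min, RT) read afterwards.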
TCR activator = activates T cell receptor signaling; primary human leukocytes, anti-CD3, IL-2 HTRF, 48 h; Potency, µM (series often up to 9.22 µM), usual class: activators; 330,000 tested, under 10 active
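Primary human leukocytes incubated 48 hr with anti-CD3 beads plus compound, without co-stimulation. Secreted IL-2 measured by HTRF (europium cryptate/d2 anti-IL-2 pair, 320 nm excitation, 665 nm emission).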
Nrf2 block = Nrf2 pathway inhibition. A549 ARE-Fluc reporter, luciferase luminescence, 18-24 h. Potency, µM (titrated, usually from 46 µM), most hits filed as inhibitors. 2.1% of 360,000 active; also: nearly all actives have a fitted effect of over 60% in size
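In this cell-based qHTS, ARE-driven firefly luciferase in A549 cells reports Nrf2 activity; the luminescent signal after BugLite lysis is the measured value, with a prior CellTiter-Fluor read for cell health.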
A number is an active result; n = inactive; u = inconclusive; x = no result shown; [ ] = another dose, or the depositor's remark. Hits are enriched below; roughly 2.6% of the tested compounds scored in any of these assays. Unless noted, calls follow the shape of the dose curve; as a rule, active = well fitted curve in the direction sought with a large enough effect; inconclusive = small, poorly fitted or top-dose-only effect, or another doubt; inactive = no such curve, though single readings can be large; an effect the other way counts as inactive or inconclusive.

SMILES | CCT modulator | Nrf2 activator | AT treatment | A549 viability | TCR activator | Nrf2 block
N#Cc1ccccc1CSc1nnc(-c2ccccc2)o1 | x | n | x | n | x | u
c1ccc(C2=NN(c3ccccc3)C(c3ccco3)C2)cc1 (stereo not given) | n | n | 16µM | n | n | u
NCCCNc1ccc(Br)cn1 | x | x | x | n | x | n
O=C(Nc1sc2c(c1C(=O)NCc1ccco1)CCCC2)c1cc(=O)c2cc(Cl)ccc2o1 | x | n | x | n | x | n
Cc1nc(C)c(-c2ccc(SCC(=O)Nc3cccc(F)c3)nn2)s1 | n | n | n | u | n | 15µM
CCCSc1nc(-c2ccccc2)cc(C(F)(F)F)c1C#N | n | 11.2µM | n | n | x | x
CCOc1ccc(/C=C2\SC(=S)N(CCCC(=O)NCCCN3CCOCC3)C2=O)cc1 | -38 | n | n | u | n | u
Cc1ccc(NC(=O)COc2ccc(-c3nnco3)cc2)cc1S(=O)(=O)N1CCOCC1 | n | n | n | n | n | 23µM
Cc1c(CCOC(=O)c2ccc(N3CCOCC3)c([N+](=O)[O-])c2)sc[n+]1CC#N | n | n | n | u | n | 16.4µM
Nc1ccc(S(=O)(=O)Nc2cccc3cccnc23)cc1 | x | x | x | n | x | n
Cc1ccccc1C(=O)NCC(=O)OC(C(=O)Nc1cc(C(F)(F)F)ccc1Cl)c1ccccc1 (stereo not given) | x | x | x | n | x | n
COC(=O)c1c(C)oc2ccc(N(C(=O)c3ccncc3)S(=O)(=O)c3ccccc3)cc12 | n | n | n | u | n | x
CCn1cc(S(=O)(=O)c2cccc(Cl)c2)c(=O)c2cc(F)c(N3CCN(C)CC3)cc21 | x | n | x | u | x | n
COc1cc(C(=O)Nc2cc(C)cc(C)c2)c(-n2cnnn2)cc1OC | n | n | n[11.5 µM] | n | n | n
Cc1cc(C)c(C#N)c(SCC(=O)c2cccs2)n1 | n | u | n | n | n | n
CCc1cccc(C)c1NC(=O)CSc1nnc(-c2cc3cc(Br)ccc3o2)n1CC | n | n | n | u | n | 16µM
CC(=O)Nc1ccc2c(c1)C(=O)c1ccccc1C2=O | n | n | n | n | n | u
COc1ccc(C(=O)O)cc1S(=O)(=O)N1CCN(Cc2ccc3c(c2)OCO3)CC1 | n | n | n | n | n | n
O=C1CCCN1c1ccc(S(=O)(=O)Nc2cccnc2)cc1 | n | n | n | n | n | n
COc1ccc(S(=O)(=O)N2CCCCC2)cc1NC(=O)Cc1ccc(Br)cc1 | n | n | x | n | n | n
CCc1nc(C)cc2c1sc1ccccc12 | n | n | 20µM | n | n | n
CCOc1ccc(N2C(=O)C(CC(=O)Nc3ccccc3)N(Cc3ccccn3)C2=S)cc1 (stereo not given) | n | n | n | u | n | 23µM
COc1ccccc1CNS(=O)(=O)c1c(C(=O)N2CCC(C)CC2)c(C)n(C)c1C | x | n | x | n | x | x
C=CCNc1nc(N)c([N+](=O)[O-])c(Nc2ccccc2OC)n1 | n | n | n | n | n | 21µM
Cc1ccc(NC(=O)CN2CCc3cc4c(cc3C2C)OCCCO4)cc1C (stereo not given) | n | n | n | n | n | 25.9µM
SMILES | CCT modulator | Nrf2 activator | AT treatment | A549 viability | TCR activator | Nrf2 block
Cc1ccc(-n2cc(-c3ccccc3)c3c(N4CCOCC4)ncnc32)cc1 | n | n | n | n | n | 23µM
C/C(=N\NC(=O)c1cc(-c2cccnc2)nc2ccccc12)c1ccc(O)cc1O | n | n | n | u | n | 15µM
O=C(NCC(c1cccnc1)N1CCN(c2ccccc2F)CC1)OCc1ccccc1 (stereo not given) | n | n | x | n | n | 21µM
C[C@@H]1CN([C@H](C)CO)C(=O)c2cccc(NS(=O)(=O)c3ccccc3)c2O[C@H]1CN(C)C | n | n | n | n | n | n
Cc1c(C(=O)Nc2ccc(S(=O)(=O)Nc3ncccn3)cc2)oc2ccc(Cl)cc12 | -34 | n | n | n | n | n
CC1(C)Cc2c(c(N3CCOCC3)nc3sc(-c4ccc(C(=O)O)o4)c(N)c23)CO1 | n | n | n | n | n | x
CCCCNC(=O)COC(=O)c1ccc(C)c(NC(=O)c2ccco2)c1 | n | n | n | n | n | n
C=CCNc1nnc(-c2cccc3ccccc23)o1 | x | x | x | n | x | n
